Data from paper PMC10726135, “HNF4α isoforms regulate the circadian balance between carbohydrate and lipid metabolism in the liver”.
The full ranking holds about 18,000 sequences; the median of “log2 normalized intensity” is about 0.36, and the highest 2% start at about 7.3. The sample holds the highest values, similar sequences and a random draw of the others, so the mix is not that of the screen.

These sequences were tested against T1, HNF4alpha8 (COS-7 nuclear extract) (Homo sapiens, UniProt P41235-5 1-452) (assay: protein-binding microarray; COS-7 nuclear extract on double-stranded Agilent 4x180k PBM; binding buffer, salt, pH and temperature not given in the material; high values mean tight binding). Settings: chain copies: 2; label: 3' end of strand 1 on the slide; dsDNA, one strand shown.
T1 sequence: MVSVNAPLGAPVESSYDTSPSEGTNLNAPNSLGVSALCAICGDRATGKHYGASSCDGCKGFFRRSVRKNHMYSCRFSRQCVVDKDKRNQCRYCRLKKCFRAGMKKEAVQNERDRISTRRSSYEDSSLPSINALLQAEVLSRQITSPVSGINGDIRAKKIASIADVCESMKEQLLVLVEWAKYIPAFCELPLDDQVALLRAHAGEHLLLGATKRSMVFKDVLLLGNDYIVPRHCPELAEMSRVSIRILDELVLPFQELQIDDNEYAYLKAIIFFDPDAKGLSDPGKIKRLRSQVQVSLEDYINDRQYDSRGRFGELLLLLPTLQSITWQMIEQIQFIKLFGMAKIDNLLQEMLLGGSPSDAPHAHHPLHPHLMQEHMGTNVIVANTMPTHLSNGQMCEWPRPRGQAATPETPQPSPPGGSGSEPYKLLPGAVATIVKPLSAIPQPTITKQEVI
Outline: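 The binding signal is Agilent software's gProcessedSignal after background correction and normalization. Arrays were a custom Agilent SurePrint G3 4x180k design of double-stranded ~60-nt oligonucleotides with ~44,000 test sequences in quadruplicate, probed with nuclear extracts of COS-7 cells transiently expressing a human HNF4α isoform. Scans were made at 2-µm resolution on an Agilent G2565CA scanner.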

Q: Which binding signal does the source give for “CTTTGTTTACTTAACCTTTGATCATATGCAGCCTAGGGAGATTAGAGTATCGGTCGA” here?
A: Its binding signal is 5.75 log2 normalized intensity.

Q: For “TCAGAGCTTGAAAAGTCTTTCTGCCAAAGTGCCTAGGGAGATTAGAGTATCGGTCGA”, which binding signal is on record?
A: The binding signal was 0.513 log2 normalized intensity.

Q: “TCTTTGCCCTCTTGGTATCAGCTTTGAGACGCCTAGGGAGATTAGAGTATCGGTCGA” was tested. Which binding signal did it give?
A: The binding signal was 1.91 log2 normalized intensity.

Q: For “GGACTTCTCTGCCCTCTTCCCTCTACCTCTGCCTAGGGAGATTAGAGTATCGGTCGA”, which binding signal is on record?
A: The binding signal was 1.97 log2 normalized intensity.

Q: Which binding signal does the source give for “CTAGCCCCGCCCAGATGTCTGGCTAAGACCGCCTAGGGAGATTAGAGTATCGGTCGA” here?
A: The binding signal was 3.43 log2 normalized intensity.

Q: For “GTCTGACCAACCTGTCCAAAGGTCATCTGTGCCTAGGGAGATTAGAGTATCGGTCGA”, which binding signal is on record?
A: The binding signal was 7.75 log2 normalized intensity.

Q: How did the binding signal turn out when “CTTCACCTCCCCTAGACTTACTATTATGCCGCCTAGGGAGATTAGAGTATCGGTCGA” was run?
A: The binding signal was 1.86 log2 normalized intensity.

Q: With “AGTGTAAGGACATTGCCCCCTATGTAAAGGGCCTAGGGAGATTAGAGTATCGGTCGA” as the sequence, how does the binding signal read?
A: Its binding signal is 4.09 log2 normalized intensity.

Q: With “CTTTGGCCAAGGGCAGTGTTTGCCCAGCTTGCCTAGGGAGATTAGAGTATCGGTCGA” as the sequence, how does the binding signal read?
A: Its binding signal is 0.731 log2 normalized intensity.

Q: “AGGTGCAAAGTACATATTTACTTACCTTTTGCCTAGGGAGATTAGAGTATCGGTCGA” was tested. Which binding signal did it give?
A: Its binding signal is 3.68 log2 normalized intensity.

Q: “GTCATAATTTGATCCAGTGTGCAAATGTGTGCCTAGGGAGATTAGAGTATCGGTCGA” was tested. Which binding signal did it give?
A: Its binding signal is 2.05 log2 normalized intensity.

Q: For “TCACAGTGTGGGGCAAATCTGAGGTCAAAGGCCTAGGGAGATTAGAGTATCGGTCGA”, which binding signal is on record?
A: The binding signal was 2.51 log2 normalized intensity.

Q: With “TCCCTGAAGGCCAGGCAGCACAATTTGTGTGCCTAGGGAGATTAGAGTATCGGTCGA” as the sequence, how does the binding signal read?
A: The binding signal was -0.959 log2 normalized intensity.

Q: Which binding signal does the source give for “CTGTCACACTTGCCCTTTGCCCTCACTGGTGCCTAGGGAGATTAGAGTATCGGTCGA” here?
A: Its binding signal is 7.78 log2 normalized intensity.

Q: How did the binding signal turn out when “TCTTTACACCATTGCAAGGATTCCAAATTTGCCTAGGGAGATTAGAGTATCGGTCGA” was run?
A: Its binding signal is 0.0367 log2 normalized intensity.

Q: With “CTATTTCTGACCTTTGCACCAGAGATAATAGCCTAGGGAGATTAGAGTATCGGTCGA” as the sequence, how does the binding signal read?
A: The binding signal was 6.97 log2 normalized intensity.

Q: For “GACTTTGAACTTCATGTGTGGTGCAGATTCGCCTAGGGAGATTAGAGTATCGGTCGA”, which binding signal is on record?
A: Its binding signal is 2.1 log2 normalized intensity.

Q: Which binding signal does the source give for “CCCAGTATGAGCGGCGCTGACCCCGGGAGCGCCTAGGGAGATTAGAGTATCGGTCGA” here?
A: Its binding signal is 3.67 log2 normalized intensity.

Q: Which binding signal does the source give for “CTCCTGGACTTTGGTCTCATGGGCCTAAACGCCTAGGGAGATTAGAGTATCGGTCGA” here?
A: Its binding signal is 5.27 log2 normalized intensity.

Q: For “CCCACAGAGGGGGTTTGTTTTTTGCCCTTTGCCTAGGGAGATTAGAGTATCGGTCGA”, which binding signal is on record?
A: The binding signal was 5.27 log2 normalized intensity.

Q: For “ACCAGACTACCTCTTTAGGCTGGACTCTGAGCCTAGGGAGATTAGAGTATCGGTCGA”, which binding signal is on record?
A: The binding signal was 4.7 log2 normalized intensity.

Q: Which binding signal does the source give for “GCTCTAGACATCGACCTTTGTGGGCTTCAGGCCTAGGGAGATTAGAGTATCGGTCGA” here?
A: The binding signal was 3.19 log2 normalized intensity.

Q: Which binding signal does the source give for “TTACATGCCTTATCTGGTTCAAAGGTCATTGCCTAGGGAGATTAGAGTATCGGTCGA” here?
A: Its binding signal is 8.2 log2 normalized intensity.

Q: How did the binding signal turn out when “TAGACATAGGTTATAAACTTGTTTGGGATTGCCTAGGGAGATTAGAGTATCGGTCGA” was run?
A: The binding signal was 0.308 log2 normalized intensity.

Q: Which binding signal does the source give for “TTCTGCCCCTTGCTCCTGCTTGCTGGCTTTGCCTAGGGAGATTAGAGTATCGGTCGA” here?
A: Its binding signal is 1.35 log2 normalized intensity.

Q: With “GAACTCTGACCTTTGCCCCCAGCCTCTCACGCCTAGGGAGATTAGAGTATCGGTCGA” as the sequence, how does the binding signal read?
A: Its binding signal is 9.22 log2 normalized intensity.

Q: With “AACCAAGATAGTGACGGAGGTGACCTTTGGGCCTAGGGAGATTAGAGTATCGGTCGA” as the sequence, how does the binding signal read?
A: The binding signal was 7.34 log2 normalized intensity.

Q: With “GTGAGGGAGGAGACTTTGACCTCTGCTAGGGCCTAGGGAGATTAGAGTATCGGTCGA” as the sequence, how does the binding signal read?
A: Its binding signal is 6.12 log2 normalized intensity.

Q: “GGGTCAGTTTATCTAAGATTCCCCCTACCCGCCTAGGGAGATTAGAGTATCGGTCGA” was tested. Which binding signal did it give?
A: Its binding signal is 4 log2 normalized intensity.

Q: “TGACCTTTGTCCTGGCACAACTGGATGGTGGCCTAGGGAGATTAGAGTATCGGTCGA” was tested. Which binding signal did it give?
A: The binding signal was 5.2 log2 normalized intensity.

Q: “AGACCTTTGACATCACCTAACTTGTGGCTGGCCTAGGGAGATTAGAGTATCGGTCGA” was tested. Which binding signal did it give?
A: Its binding signal is 1.49 log2 normalized intensity.

Q: How did the binding signal turn out when “CTCCTGTTTGTATTCCTTGTCCTTGACCCTGCCTAGGGAGATTAGAGTATCGGTCGA” was run?
A: Its binding signal is 4.96 log2 normalized intensity.

Q: Which binding signal does the source give for “CGCCGCCTCTGCCTCTTGACCCCTTGGCCCGCCTAGGGAGATTAGAGTATCGGTCGA” here?
A: The binding signal was 5.9 log2 normalized intensity.

Q: How did the binding signal turn out when “GTGGTCCTAAGACTGACCTTTGATCATTTGGCCTAGGGAGATTAGAGTATCGGTCGA” was run?
A: The binding signal was 9.52 log2 normalized intensity.

Q: How did the binding signal turn out when “CCTATGGTATGTATGGAATGTCACTTTCTGGCCTAGGGAGATTAGAGTATCGGTCGA” was run?
A: Its binding signal is 1.79 log2 normalized intensity.

Q: Which binding signal does the source give for “AGGGGTTACTAGTGAGTTGGACTTTGGACCGCCTAGGGAGATTAGAGTATCGGTCGA” here?
A: The binding signal was 11.6 log2 normalized intensity.

Q: “TGCCCTTTGGCCCCCAGAGCCCCGTGTCTCGCCTAGGGAGATTAGAGTATCGGTCGA” was tested. Which binding signal did it give?
A: Its binding signal is 5.63 log2 normalized intensity.

Q: Which binding signal does the source give for “CACATGCTATTATTTTCCATCAGTGGACTTGCCTAGGGAGATTAGAGTATCGGTCGA” here?
A: The binding signal was 3.95 log2 normalized intensity.

Q: With “TCCTGATCTTTGACCTGGAGCATGACCCTTGCCTAGGGAGATTAGAGTATCGGTCGA” as the sequence, how does the binding signal read?
A: Its binding signal is 5.6 log2 normalized intensity.

Q: “GGACTTCGAATGGTATGCTAGAGTACTTGGGCCTAGGGAGATTAGAGTATCGGTCGA” was tested. Which binding signal did it give?
A: The binding signal was 1.51 log2 normalized intensity.

Q: How did the binding signal turn out when “TATACCTGTACACTTACAAGTGTACAAAGGGCCTAGGGAGATTAGAGTATCGGTCGA” was run?
A: The binding signal was 2.96 log2 normalized intensity.

Q: “TTGAACCTTGGGTCTGTAATCTCACAACTCGCCTAGGGAGATTAGAGTATCGGTCGA” was tested. Which binding signal did it give?
A: Its binding signal is 1.98 log2 normalized intensity.

Q: How did the binding signal turn out when “TATGAGAGAGAGAGAGAGGTGGGCAAAGGTGCCTAGGGAGATTAGAGTATCGGTCGA” was run?
A: Its binding signal is 1.33 log2 normalized intensity.

Q: For “AACTTTTCCATGTCCAAAGGTCTTCATGAGGCCTAGGGAGATTAGAGTATCGGTCGA”, which binding signal is on record?
A: The binding signal was 4.33 log2 normalized intensity.

Q: For “TTTCTGTTTGTCTTACTGTGTTGTCGTATTGCCTAGGGAGATTAGAGTATCGGTCGA”, which binding signal is on record?
A: The binding signal was 2.11 log2 normalized intensity.

Q: How did the binding signal turn out when “GTCAAGTAGAGACCTGTCTTCCTGGTGACCGCCTAGGGAGATTAGAGTATCGGTCGA” was run?
A: The binding signal was 2.25 log2 normalized intensity.

Q: How did the binding signal turn out when “AAAAAGTCCCTGGTCCCATAGGAAAGTGAGGCCTAGGGAGATTAGAGTATCGGTCGA” was run?
A: The binding signal was -0.813 log2 normalized intensity.
